CHX counter = affects cycloheximide protein synthesis inhibition readout, counter-screen. cell reporter, cycloheximide protein synthesis inhibition counterscreen. max response, %. hit rate 12% among 300,000; in the data active = max response mostly above about 13%, no sharp cut-off; inactive = mostly below about 14%; note: read at 38.3 µM for the half of the compounds with a filed dose; 0% is about no effect
HCV inhibitor = blocks hepatitis C virus; Huh7.5.1 HCVcc-Cre infection, luciferase reporter, 44 h; Potency, µM (top dose mostly 41.8 µM), inactives show at the highest dose activity change, negative = inhibition, most hits filed as inhibitors; hit rate 3.4% among 340,000; AID 651820; active = well fitted inhibition curve with a large enough effect; inconclusive = small, poorly fitted or top-dose-only effect, or another doubt; inactive = no such curve, though single readings can be large or run the other way; note: potency is the fitted concentration of half-maximal effect; % is set by controls: 0 for no effect and ±100 for the full control effect
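A cell-based infection assay in which seeded cells (1,000 per well) receive test compound after 4 h, are inoculated with HCVcc-Cre at approximately 0.5 moi, and are incubated 44 h before luminescence detection.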
Marburg entry inh = Marburg virus entry inhibition; Marburg virus pseudotyped entry inhibition, cell reporter; Potency, µM (doses to about 37.8 µM), inactives show at the highest dose activity change, negative = inhibition, most hits filed as inhibitors; hit rate 1.8% among 300,000; calls by dose curve; tested in HEK293 cells; note: potency is the fitted concentration of half-maximal effect; % is set by controls: 0 for no effect and ±100 for the full control effect
FMDV antiviral = blocks foot and mouth disease virus. hit rate 1.2% among 410,000. Potency, µM (top dose mostly 57.9 µM), for inactives: top-dose activity change, negative = inhibition, hits mostly inhibitors. FMDV antiviral cell-based qHTS; calls by dose curve; tested in HEK293T cells; note: read-out not given here; potency is the fitted concentration of half-maximal effect; % is set by controls: 0 for no effect and ±100 for the full control effect; nearly all actives have a fitted effect of over 45% in size
Shiga inhibitor = blocks Shiga toxin action in Vero cells. Vero cells, Shiga toxin protein synthesis inhibition reporter. hit rate 9.2% among 290,000. inhibition, % at 38.7 µM; in the data active = inhibition mostly above about 28%, no sharp cut-off; inactive = mostly below about 43%; note: 0% is about no effect
LASV entry inh = Lassa virus entry inhibition; hit rate 1.2% among 300,000; AID 540256; Lassa virus pseudotype entry inhibition, cell reporter; Potency, µM (series often up to 37.9 µM), for the others: at the highest dose activity change, negative = inhibition, usual class: inhibitors; calls by dose curve; tested in HEK293 cells; note: potency is the fitted concentration of half-maximal effect; % is set by controls: 0 for no effect and ±100 for the full control effect; nearly all actives have a fitted effect of over 50% in size
* = called active by the depositor; ? = inconclusive; nt = no result given; + = active, no number; [ ] = remark or other dose. Compounds with a hit are over-represented: about 13% of the library has one in this group of screens.

SMILES	CHX counter	HCV inhibitor	Marburg entry inh	FMDV antiviral	Shiga inhibitor	LASV entry inh
COCCCn1c(C)c(C(C)=O)cc(NC(=O)c2ccccc2)c1=O	16	-2%	-10%[46.1 µM]	-5%	-8	-16%
CCOc1cc(/C=N\NC(=O)OC(C)(C)C)ccc1OC(=O)c1ccco1	16	4%	21%[46.1 µM]	14%	35	3%
CC(C)(C)c1ccc(OCc2nnc(-c3ccccc3)o2)cc1	nt	nt	?	12%	nt	20%[46.1 µM]
CC(=O)c1cc(C#N)c(SCC(=O)O)nc1C	-5	23%	?	-22%	-7	0%
Cc1nc2ccccc2c(=O)n1NCc1cc(Br)cs1	-3	-10%	-24%	nt	-1	2%
Cc1ccc2nc(SC(C)C(=O)N3CCCC3)[nH]c2c1 (stereo unspecified)	25*	15%	7%	46%	57*	1%
Cc1cc(NCCNC2=CC(=O)CCC2)nc2ccccc12	-4	-7%	-7%	-10%	7	21%
Cc1ccc(N2C(=O)CC(C3CCCO3)C2=O)cc1 (stereo unspecified)	-1	8%	1%	5%	-2	0%
O=C(Nc1cccc(Cl)c1)OCCOc1ccccc1	56*	-22%	nt	48%	75*	nt
CCn1c(N2CCC(Cc3ccccc3)CC2)nc2c1c(=O)[nH]c(=O)n2C	-3	-23%	?	28µM*	-20	?
COCCn1c(C)cc(C(=O)CN2C(=O)NC3(CCCCCCC3)C2=O)c1C	52*	1%	?	nt	93*	3%
O=C(Cc1cccs1)Nc1ccc(Cl)cc1	17*	-9%	5%	27%	+	19%
COc1cc(NC(=S)N2CCOCC2)c(OC)cc1Cl	4	-14%	nt	-4%	8	nt
CCOC(=O)Nc1ccc2c(c1)N(C(=O)N1CCN(C)CC1)c1ccccc1S2	-2	-16%	?	0%	14	5%
COc1ccccc1C(=O)Nc1ccc(Br)cc1C	29*	-9%	?	81%	63*	nt
Nc1ccc(C23CC4CC(CC(O)(C4)C2)C3)cc1	28*	-4%	?	-19%	24	2%
COc1ccc(Nc2nc(C)cc(C)c2C#N)c(OC)c1	-3	?	10%[46.1 µM]	-2%	nt	18%[46.1 µM]
COc1ccc(-c2cc(=O)oc3cc(OCC(=O)Nc4ccc(CCO)cc4)ccc23)cc1	2	6%	?	?	-3	-6%[46.1 µM]
N#Cc1ccc(COn2nnc3ccccc32)cc1	31*	4%	11%[46.1 µM]	54%	33	9%
O=C(COC(=O)c1ccccc1Br)NCCc1ccc(F)cc1	31*	3%	2%	41%	-9	5%
Cc1cc(C(=O)N2CCN(C(=O)c3ccco3)CC2)ccc1[N+](=O)[O-]	1	0%	nt	-22%	2	nt
N/C(=N\OC(=O)/C=C/c1ccccc1)c1ccccc1	35*	?	-5%	nt	92*	?
C=CCN(c1ccc(C(=O)NCCSc2ccccc2)cc1)S(C)(=O)=O	33*	-13%	nt	9%	120*	nt
COc1ccc(Cn2nnnc2C(c2cc3cccc(C)c3[nH]c2=O)N2CCOCC2)cc1 (stereo unspecified)	20	-1%	-4%	-19%	35*	-12%
C/C(=C\C(=O)Nc1nccs1)c1ccccc1	57*	nt	17%	53%	116*	96%[14.3 µM]
SMILES	CHX counter	HCV inhibitor	Marburg entry inh	FMDV antiviral	Shiga inhibitor	LASV entry inh
CCOC(=O)c1c(C)[nH]c(C)c1S(=O)(=O)N1CCC(C(=O)Nc2ccccn2)CC1	nt	nt	nt	18%	nt	-2%[46.1 µM]
COc1ccc(Cl)cc1Nc1nc(-c2sc(NC(=O)CC(C)C)nc2C)cs1	-1	11µM*	nt	-29%	-12	nt
Cc1ccc(Nc2cc(C)nc3c(C)cccc23)cc1	7	?	10µM*	-13%	-4	3%[46.1 µM]
CC(O)CNC(=O)C1CCN(Cc2ccc(OCc3ccccc3)cc2)CC1 (stereo unspecified)	37*	-28%	?	7%	130*	-4%
Cc1cc([N+](=O)[O-])ccc1NC(=O)c1ccco1	-1	-16%	19%[46.1 µM]	-8%	-3	-6%
CC(C)(C)c1ccc(C(=O)NC(=S)NCc2cccnc2)cc1	45*	22µM*	?	-11%	+	?

Screens (PubChem)
